# Measurements from article PMC7862700, “An all-to-all approach to the identification of sequence-specific readers for epigenetic DNA modifications on cytosine”.
# Tests used:
# Assay in all cases: DAPPL (digital affinity profiling via proximity ligation, sequencing); 10 mM Tris-HCl pH 7.5, 50 mM NaCl, 1 mM DTT, 4% glycerol, room temperature, 30 min; GST-TFs on glutathione beads, 16-mer random dsDNA library, 0.1% formaldehyde crosslink after washing; high values mean tight binding
# Conditions in all cases: protein: recombinant; tags: N-terminal GST; dsDNA, one strand shown
# [1] = molecular target: T1, FLI1 (Homo sapiens, UniProt Q01543 1-452)
# T1 sequence: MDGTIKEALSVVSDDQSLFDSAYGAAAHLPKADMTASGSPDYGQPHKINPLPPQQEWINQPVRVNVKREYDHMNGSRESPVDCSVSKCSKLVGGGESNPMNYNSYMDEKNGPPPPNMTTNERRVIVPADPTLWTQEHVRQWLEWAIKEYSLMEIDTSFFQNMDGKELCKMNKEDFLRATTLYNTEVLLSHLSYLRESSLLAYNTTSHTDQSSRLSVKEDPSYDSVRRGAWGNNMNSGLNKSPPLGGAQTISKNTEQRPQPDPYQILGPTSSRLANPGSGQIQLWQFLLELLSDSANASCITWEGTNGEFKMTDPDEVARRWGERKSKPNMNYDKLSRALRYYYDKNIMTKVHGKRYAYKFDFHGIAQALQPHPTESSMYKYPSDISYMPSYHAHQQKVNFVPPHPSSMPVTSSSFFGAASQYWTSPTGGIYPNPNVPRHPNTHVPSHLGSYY
# Outline: (§1)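 Human transcription factors carrying a GST fusion were produced in yeast, bound to glutathione beads, tagged with DNA barcodes and pooled together with a tag-only sample. Each pool was held with 200 nmole of a random double-stranded 16-mer DNA library in Tris/NaCl/DTT/glycerol buffer for 30 min at room temperature, then washed, crosslinked in 0.1% formaldehyde, proximity-ligated with BsaI/T4 ligase (1 h, 37 °C), PCR-amplified and sequenced on an Illumina NextSeq500. Binding signal is the read frequency of each hexamer for a given factor divided by its frequency in the tag-only sample.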
# [2] = molecular target: T2, ELK1 (Homo sapiens, UniProt P19419 1-428)
# T2 sequence: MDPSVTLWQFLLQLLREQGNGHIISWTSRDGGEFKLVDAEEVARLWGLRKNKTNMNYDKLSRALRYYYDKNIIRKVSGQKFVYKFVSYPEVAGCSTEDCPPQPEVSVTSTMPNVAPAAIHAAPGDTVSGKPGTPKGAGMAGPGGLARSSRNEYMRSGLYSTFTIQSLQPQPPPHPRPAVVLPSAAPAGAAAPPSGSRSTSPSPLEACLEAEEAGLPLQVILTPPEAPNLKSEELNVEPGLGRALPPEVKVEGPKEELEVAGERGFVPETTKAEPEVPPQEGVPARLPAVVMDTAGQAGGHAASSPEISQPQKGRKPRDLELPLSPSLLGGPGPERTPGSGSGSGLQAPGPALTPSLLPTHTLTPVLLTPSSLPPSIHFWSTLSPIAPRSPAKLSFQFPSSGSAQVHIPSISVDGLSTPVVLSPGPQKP
# Outline: as §1
# [3] = molecular target: T3, GABPA (Homo sapiens, UniProt Q06546 1-454)
# T3 sequence: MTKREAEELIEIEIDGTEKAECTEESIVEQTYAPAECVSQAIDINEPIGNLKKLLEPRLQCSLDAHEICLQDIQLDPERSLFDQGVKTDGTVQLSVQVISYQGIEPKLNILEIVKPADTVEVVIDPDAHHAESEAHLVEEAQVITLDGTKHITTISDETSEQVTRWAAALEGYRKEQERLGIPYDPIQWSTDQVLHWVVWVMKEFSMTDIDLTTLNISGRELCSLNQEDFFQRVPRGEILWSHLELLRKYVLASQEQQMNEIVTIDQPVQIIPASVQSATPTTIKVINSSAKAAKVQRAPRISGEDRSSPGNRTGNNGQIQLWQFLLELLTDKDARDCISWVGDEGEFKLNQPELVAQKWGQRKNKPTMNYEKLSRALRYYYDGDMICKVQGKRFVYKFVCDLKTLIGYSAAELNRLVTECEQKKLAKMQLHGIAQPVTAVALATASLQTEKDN
# Outline: as §1
# [4] = molecular target: T4, ERG (Homo sapiens, UniProt P11308 1-479)
# T4 sequence: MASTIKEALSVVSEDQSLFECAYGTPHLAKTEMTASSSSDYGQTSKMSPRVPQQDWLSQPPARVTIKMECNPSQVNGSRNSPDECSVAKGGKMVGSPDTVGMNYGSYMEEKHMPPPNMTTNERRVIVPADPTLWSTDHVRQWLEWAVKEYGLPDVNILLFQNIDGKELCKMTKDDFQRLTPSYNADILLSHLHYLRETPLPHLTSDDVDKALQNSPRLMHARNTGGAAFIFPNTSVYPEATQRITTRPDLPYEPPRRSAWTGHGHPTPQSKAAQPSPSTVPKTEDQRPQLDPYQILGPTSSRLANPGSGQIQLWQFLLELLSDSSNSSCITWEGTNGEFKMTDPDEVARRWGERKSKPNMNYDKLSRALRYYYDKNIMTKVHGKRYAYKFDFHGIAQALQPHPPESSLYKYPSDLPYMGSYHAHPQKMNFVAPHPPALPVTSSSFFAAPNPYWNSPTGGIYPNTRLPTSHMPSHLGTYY
# Outline: as §1
# [5] = molecular target: ELF1 (Homo sapiens, UniProt P32519 1-619)
# Outline: as §1
# [6] = molecular target: T5, EHF (Homo sapiens, UniProt Q9NZC4 1-300)
# T5 sequence: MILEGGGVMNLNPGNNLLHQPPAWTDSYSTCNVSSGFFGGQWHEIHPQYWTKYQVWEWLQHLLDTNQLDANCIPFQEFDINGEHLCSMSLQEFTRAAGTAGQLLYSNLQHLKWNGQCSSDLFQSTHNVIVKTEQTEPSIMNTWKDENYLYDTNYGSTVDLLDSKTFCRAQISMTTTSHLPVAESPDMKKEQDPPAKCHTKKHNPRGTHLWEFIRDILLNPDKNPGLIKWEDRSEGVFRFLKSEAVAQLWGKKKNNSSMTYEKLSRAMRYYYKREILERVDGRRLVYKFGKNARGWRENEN
# Outline: as §1
# [7] = molecular target: SPI1 (Homo sapiens, UniProt P17947 1-270)
# Outline: as §1
# [8] = molecular target: SPIB (Homo sapiens, UniProt Q01892 1-262)
# Outline: as §1
# [9] = molecular target: T6, ELK3 (Homo sapiens, UniProt P41970 1-407)
# T6 sequence: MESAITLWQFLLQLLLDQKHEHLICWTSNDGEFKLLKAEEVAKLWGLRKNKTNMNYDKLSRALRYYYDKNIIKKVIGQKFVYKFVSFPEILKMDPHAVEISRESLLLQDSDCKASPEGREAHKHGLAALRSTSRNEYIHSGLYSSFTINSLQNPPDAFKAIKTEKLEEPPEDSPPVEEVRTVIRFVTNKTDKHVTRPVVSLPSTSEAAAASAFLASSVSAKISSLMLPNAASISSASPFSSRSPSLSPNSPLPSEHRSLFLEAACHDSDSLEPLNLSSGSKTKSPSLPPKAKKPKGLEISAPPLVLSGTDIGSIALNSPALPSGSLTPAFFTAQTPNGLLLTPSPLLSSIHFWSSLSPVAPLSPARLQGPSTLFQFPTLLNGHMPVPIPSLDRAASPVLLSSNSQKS
# Outline: as §1
# Chain of ELF1 (P32519 whole entry): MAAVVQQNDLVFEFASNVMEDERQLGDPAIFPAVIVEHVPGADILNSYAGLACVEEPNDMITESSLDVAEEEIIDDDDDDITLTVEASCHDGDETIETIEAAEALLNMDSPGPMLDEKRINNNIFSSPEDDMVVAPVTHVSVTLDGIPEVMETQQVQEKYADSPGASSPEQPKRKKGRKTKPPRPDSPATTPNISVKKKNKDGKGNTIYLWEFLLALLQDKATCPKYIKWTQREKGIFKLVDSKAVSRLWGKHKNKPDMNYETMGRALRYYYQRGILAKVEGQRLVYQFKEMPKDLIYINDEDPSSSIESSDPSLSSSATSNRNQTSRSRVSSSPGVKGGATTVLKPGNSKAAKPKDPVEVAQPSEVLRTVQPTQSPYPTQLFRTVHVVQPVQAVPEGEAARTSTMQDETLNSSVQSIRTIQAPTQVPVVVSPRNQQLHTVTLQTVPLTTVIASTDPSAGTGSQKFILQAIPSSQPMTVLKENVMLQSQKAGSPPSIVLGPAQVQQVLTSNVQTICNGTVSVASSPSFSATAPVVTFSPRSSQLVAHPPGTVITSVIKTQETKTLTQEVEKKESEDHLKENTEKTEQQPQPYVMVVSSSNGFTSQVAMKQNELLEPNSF
# Chain of SPIB (Q01892 whole entry): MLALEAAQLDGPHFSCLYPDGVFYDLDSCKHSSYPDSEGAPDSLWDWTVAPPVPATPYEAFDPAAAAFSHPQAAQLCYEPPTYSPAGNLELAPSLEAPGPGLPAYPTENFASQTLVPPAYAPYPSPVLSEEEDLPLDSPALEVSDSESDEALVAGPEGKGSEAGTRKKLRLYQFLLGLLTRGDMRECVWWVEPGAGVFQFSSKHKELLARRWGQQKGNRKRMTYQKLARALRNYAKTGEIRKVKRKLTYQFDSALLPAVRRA
sequence,measurement,setting,value
CCACGC,binding signal,[1],"1.28 fold enrichment (6-mer frequency, TF over GST control)"
same,binding signal,[2],"1.2 fold enrichment (6-mer frequency, TF over GST control)"
same,binding signal,[3],"1.28 fold enrichment (6-mer frequency, TF over GST control)"
same,binding signal,[4],"1.16 fold enrichment (6-mer frequency, TF over GST control)"
same,binding signal,[5],"1.22 fold enrichment (6-mer frequency, TF over GST control)"
same,binding signal,[6],"1.12 fold enrichment (6-mer frequency, TF over GST control)"
same,binding signal,[7],"1.07 fold enrichment (6-mer frequency, TF over GST control)"
same,binding signal,[8],"1.14 fold enrichment (6-mer frequency, TF over GST control)"
same,binding signal,[9],"1.31 fold enrichment (6-mer frequency, TF over GST control)"
